Assay in all cases: DAPPL (digital affinity profiling via proximity ligation, sequencing); 10 mM Tris-HCl pH 7.5, 50 mM NaCl, 1 mM DTT, 4% glycerol, room temperature, 30 min; GST-TFs on glutathione beads, 16-mer random dsDNA library, 0.1% formaldehyde crosslink after washing; high values mean tight binding
Holding throughout (details): protein: recombinant; tags: N-terminal GST; dsDNA, one strand shown

One assay deals with T1, ERF (Homo sapiens, UniProt P50548 1-548).
T1 sequence: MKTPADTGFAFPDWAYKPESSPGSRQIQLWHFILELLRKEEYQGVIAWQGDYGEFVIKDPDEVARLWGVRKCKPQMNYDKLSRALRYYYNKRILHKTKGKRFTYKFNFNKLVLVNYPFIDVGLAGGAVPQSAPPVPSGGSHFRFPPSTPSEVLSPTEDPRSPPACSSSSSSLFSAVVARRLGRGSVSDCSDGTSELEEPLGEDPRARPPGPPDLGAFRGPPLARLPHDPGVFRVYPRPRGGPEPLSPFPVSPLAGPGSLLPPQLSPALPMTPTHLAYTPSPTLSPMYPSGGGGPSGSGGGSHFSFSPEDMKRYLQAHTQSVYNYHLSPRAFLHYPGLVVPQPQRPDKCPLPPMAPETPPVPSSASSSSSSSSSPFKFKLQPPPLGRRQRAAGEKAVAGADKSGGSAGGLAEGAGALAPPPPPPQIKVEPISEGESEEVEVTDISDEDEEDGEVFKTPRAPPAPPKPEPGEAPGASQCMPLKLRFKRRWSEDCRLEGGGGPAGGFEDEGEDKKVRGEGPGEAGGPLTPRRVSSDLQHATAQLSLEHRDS
Put shortly:
(§1)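 Binding signal is each hexamer's read frequency for a factor divided by its frequency in the tag-only sample. The factors were GST-fused human transcription factors from yeast, captured on glutathione beads, DNA-barcoded and pooled with that sample. Pools were incubated with 200 nmole of a random double-stranded 16-mer DNA library in Tris/NaCl/DTT/glycerol buffer at room temperature for 30 min, then washed, crosslinked with 0.1% formaldehyde, proximity-ligated with BsaI/T4 ligase (1 h, 37 °C), PCR-amplified and sequenced on an Illumina NextSeq500.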

A further assay concerns the target T2, ETV3L (Homo sapiens, UniProt Q6ZN32 1-361).
T2 sequence: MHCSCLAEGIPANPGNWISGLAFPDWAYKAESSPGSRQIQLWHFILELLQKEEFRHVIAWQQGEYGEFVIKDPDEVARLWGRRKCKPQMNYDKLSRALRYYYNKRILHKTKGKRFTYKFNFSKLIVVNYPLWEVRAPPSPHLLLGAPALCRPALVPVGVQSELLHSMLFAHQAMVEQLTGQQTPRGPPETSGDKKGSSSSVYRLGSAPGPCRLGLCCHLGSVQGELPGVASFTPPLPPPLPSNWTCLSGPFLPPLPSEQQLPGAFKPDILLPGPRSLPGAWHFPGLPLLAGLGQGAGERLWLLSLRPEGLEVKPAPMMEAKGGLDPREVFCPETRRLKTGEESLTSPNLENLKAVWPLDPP
Put shortly:
as §1

A further assay addresses T3, ETS2 (Homo sapiens, UniProt P15036 1-469).
T3 sequence: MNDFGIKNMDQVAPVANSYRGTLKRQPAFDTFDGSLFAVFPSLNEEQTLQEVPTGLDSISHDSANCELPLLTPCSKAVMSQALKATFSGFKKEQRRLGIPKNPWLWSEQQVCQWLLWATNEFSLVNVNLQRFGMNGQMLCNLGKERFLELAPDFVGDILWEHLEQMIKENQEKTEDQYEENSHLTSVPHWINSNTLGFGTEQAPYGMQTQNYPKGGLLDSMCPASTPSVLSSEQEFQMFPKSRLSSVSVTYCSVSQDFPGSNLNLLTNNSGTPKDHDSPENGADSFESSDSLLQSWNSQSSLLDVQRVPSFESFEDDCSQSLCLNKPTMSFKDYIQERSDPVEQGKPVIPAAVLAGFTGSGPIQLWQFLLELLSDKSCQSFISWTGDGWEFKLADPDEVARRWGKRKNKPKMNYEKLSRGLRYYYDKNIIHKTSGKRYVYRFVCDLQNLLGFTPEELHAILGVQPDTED
In short, it runs like this:
as §1

A further assay addresses T4, SPDEF (Homo sapiens, UniProt O95238 1-335).
T4 sequence: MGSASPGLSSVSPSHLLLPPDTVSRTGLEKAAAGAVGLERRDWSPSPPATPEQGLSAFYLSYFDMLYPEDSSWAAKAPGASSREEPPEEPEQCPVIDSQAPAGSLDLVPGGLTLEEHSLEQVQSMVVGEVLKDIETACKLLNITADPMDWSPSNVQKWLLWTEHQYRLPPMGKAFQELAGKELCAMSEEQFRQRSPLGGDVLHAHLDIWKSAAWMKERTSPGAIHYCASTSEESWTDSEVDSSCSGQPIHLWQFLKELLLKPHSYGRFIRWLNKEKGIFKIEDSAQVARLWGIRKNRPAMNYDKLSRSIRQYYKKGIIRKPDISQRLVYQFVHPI
In short, it runs like this:
as §1

The next assay deals with T5, ETV7 (Homo sapiens, UniProt Q9Y603 1-341).
T5 sequence: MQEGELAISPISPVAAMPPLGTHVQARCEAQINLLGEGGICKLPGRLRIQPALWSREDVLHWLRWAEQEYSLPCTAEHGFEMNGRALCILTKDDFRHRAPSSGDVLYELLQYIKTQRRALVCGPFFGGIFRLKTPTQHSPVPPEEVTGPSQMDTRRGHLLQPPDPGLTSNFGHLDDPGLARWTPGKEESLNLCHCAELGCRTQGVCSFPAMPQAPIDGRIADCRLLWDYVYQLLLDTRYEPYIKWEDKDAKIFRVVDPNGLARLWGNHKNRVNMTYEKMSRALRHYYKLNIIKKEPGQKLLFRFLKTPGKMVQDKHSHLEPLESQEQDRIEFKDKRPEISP
In short, it runs like this: as §1

The target in a further assay is T6, ELF5 (Homo sapiens, UniProt Q9UKW6-2 1-255).
T6 sequence: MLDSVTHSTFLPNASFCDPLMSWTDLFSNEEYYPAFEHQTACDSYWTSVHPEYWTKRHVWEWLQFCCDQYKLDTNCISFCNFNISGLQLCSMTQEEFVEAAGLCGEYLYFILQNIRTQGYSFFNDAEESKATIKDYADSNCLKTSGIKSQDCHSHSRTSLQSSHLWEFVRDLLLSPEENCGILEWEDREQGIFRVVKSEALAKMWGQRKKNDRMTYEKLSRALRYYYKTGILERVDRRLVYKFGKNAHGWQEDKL
In short, it runs like this: as §1

The target of the next assay is T7, ETV3 (Homo sapiens, UniProt P41162-2 1-143).
T7 sequence: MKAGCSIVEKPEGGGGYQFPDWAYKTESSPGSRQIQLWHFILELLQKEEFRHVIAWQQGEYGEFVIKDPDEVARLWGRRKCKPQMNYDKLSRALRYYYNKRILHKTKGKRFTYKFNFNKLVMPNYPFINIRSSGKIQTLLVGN
Put shortly: as §1

For the next assay, the target named is ETV6 (Homo sapiens, UniProt P41212 1-452). Put shortly: as §1
Sequence of ETV6 (P41212 whole entry): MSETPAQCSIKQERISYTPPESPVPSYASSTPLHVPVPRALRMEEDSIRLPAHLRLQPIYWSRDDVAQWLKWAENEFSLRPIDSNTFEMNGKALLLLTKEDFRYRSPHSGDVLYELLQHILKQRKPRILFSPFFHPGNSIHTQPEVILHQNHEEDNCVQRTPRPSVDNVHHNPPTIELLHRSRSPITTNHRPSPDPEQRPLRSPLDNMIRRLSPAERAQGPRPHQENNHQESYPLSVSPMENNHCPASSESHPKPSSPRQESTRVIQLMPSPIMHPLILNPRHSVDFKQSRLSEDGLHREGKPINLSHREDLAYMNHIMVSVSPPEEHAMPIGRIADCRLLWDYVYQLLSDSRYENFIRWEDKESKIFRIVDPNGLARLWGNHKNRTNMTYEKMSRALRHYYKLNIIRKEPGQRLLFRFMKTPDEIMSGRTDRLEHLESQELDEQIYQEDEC

For CGTCCG, the binding signal in the assay with ERF is 1.32 fold enrichment (6-mer frequency, TF over GST control); with ETV3L, 1.19 fold enrichment (6-mer frequency, TF over GST control); in the assay with ETS2, 1.28 fold enrichment (6-mer frequency, TF over GST control); with SPDEF it was 1.48 fold enrichment (6-mer frequency, TF over GST control); in the assay with ETV7 it was 1.37 fold enrichment (6-mer frequency, TF over GST control); with ELF5, 1.44 fold enrichment (6-mer frequency, TF over GST control). Also, the binding signal with ETV3 is 1.22 fold enrichment (6-mer frequency, TF over GST control); with ETV6, 1.34 fold enrichment (6-mer frequency, TF over GST control).

Turning to ACTCAC, the binding signal with ERF was 1.25 fold enrichment (6-mer frequency, TF over GST control); in the assay with ETV3L it was 1.16 fold enrichment (6-mer frequency, TF over GST control); in the assay with ETS2 it was 1.28 fold enrichment (6-mer frequency, TF over GST control); with SPDEF, 1.22 fold enrichment (6-mer frequency, TF over GST control); with ETV7 it was 1.2 fold enrichment (6-mer frequency, TF over GST control); in the assay with ELF5 it was 1.21 fold enrichment (6-mer frequency, TF over GST control). Further, the binding signal in the assay with ETV3 is 1.15 fold enrichment (6-mer frequency, TF over GST control); with ETV6, 1.22 fold enrichment (6-mer frequency, TF over GST control).

For ATCCCG, the binding signal with ERF is 1.4 fold enrichment (6-mer frequency, TF over GST control); with ETV3L, 1.33 fold enrichment (6-mer frequency, TF over GST control); in the assay with ETS2, 1.44 fold enrichment (6-mer frequency, TF over GST control); with SPDEF, 1.71 fold enrichment (6-mer frequency, TF over GST control); with ETV7 it was 1.27 fold enrichment (6-mer frequency, TF over GST control); with ELF5 it was 1.7 fold enrichment (6-mer frequency, TF over GST control). Besides, the binding signal with ETV3 is 1.41 fold enrichment (6-mer frequency, TF over GST control); with ETV6, 1.52 fold enrichment (6-mer frequency, TF over GST control).

TTTTGA: the binding signal is 1.15 fold enrichment (6-mer frequency, TF over GST control) in the assay with ERF; 1.07 fold enrichment (6-mer frequency, TF over GST control) in the assay with ETV3L; 1.07 fold enrichment (6-mer frequency, TF over GST control) with ETS2; 1.05 fold enrichment (6-mer frequency, TF over GST control) in the assay with SPDEF; 1.02 fold enrichment (6-mer frequency, TF over GST control) with ETV7; 1 fold enrichment (6-mer frequency, TF over GST control) with ELF5. The binding signal with ETV3 was 1.03 fold enrichment (6-mer frequency, TF over GST control); with ETV6, 1.04 fold enrichment (6-mer frequency, TF over GST control).

For the sequence TAATGA, the binding signal in the assay with ERF is 1.26 fold enrichment (6-mer frequency, TF over GST control); in the assay with ETV3L, 1.24 fold enrichment (6-mer frequency, TF over GST control); with ETS2 it was 1.2 fold enrichment (6-mer frequency, TF over GST control); in the assay with SPDEF, 1.11 fold enrichment (6-mer frequency, TF over GST control); in the assay with ETV7, 1.18 fold enrichment (6-mer frequency, TF over GST control); in the assay with ELF5, 1.12 fold enrichment (6-mer frequency, TF over GST control). In addition, the binding signal with ETV3 is 1.1 fold enrichment (6-mer frequency, TF over GST control); with ETV6, 1.21 fold enrichment (6-mer frequency, TF over GST control).

As for CGACCA, the binding signal in the assay with ERF is 1.19 fold enrichment (6-mer frequency, TF over GST control); with ETV3L, 1.33 fold enrichment (6-mer frequency, TF over GST control); with ETS2 it was 1.29 fold enrichment (6-mer frequency, TF over GST control); with SPDEF, 1.24 fold enrichment (6-mer frequency, TF over GST control); in the assay with ETV7 it was 1.16 fold enrichment (6-mer frequency, TF over GST control); in the assay with ELF5, 1.2 fold enrichment (6-mer frequency, TF over GST control). Moreover, the binding signal was 1.2 fold enrichment (6-mer frequency, TF over GST control) in the assay with ETV3 and 1.33 fold enrichment (6-mer frequency, TF over GST control) in the assay with ETV6.

In the case of ATACTA, the binding signal is 1.09 fold enrichment (6-mer frequency, TF over GST control) with ERF; 1.2 fold enrichment (6-mer frequency, TF over GST control) in the assay with ETV3L; 1.24 fold enrichment (6-mer frequency, TF over GST control) with ETS2; 1.17 fold enrichment (6-mer frequency, TF over GST control) with SPDEF; 1.14 fold enrichment (6-mer frequency, TF over GST control) in the assay with ETV7; 1.13 fold enrichment (6-mer frequency, TF over GST control) with ELF5. The binding signal was 1.14 fold enrichment (6-mer frequency, TF over GST control) in the assay with ETV3 and 1.11 fold enrichment (6-mer frequency, TF over GST control) with ETV6.

Values taken from article PMC7862700, “An all-to-all approach to the identification of sequence-specific readers for epigenetic DNA modifications on cytosine”.
